Data as given in PubChem BioAssay AID1778 (Sanford-Burnham Center for Chemical Genomics, 2009).
“And” between values parts separate entries of the source, which are not always exact repeats. Identical values can stand only once. In all, about 290,000 compounds went through this assay and about 260 (0.09%) were called active. The full list was thinned out, with actives kept by preference. Entries with a potency or affinity are not part of this list. A number with no mark means an inactive call. No stated cut-off is given here; in the data, active means inhibition above about 50%; inactive means the rest.

target: Kappa-type opioid receptor (Homo sapiens) (UniProt P41145); assay: kappa opioid receptor blockers – cell-based, luminescence, uHTS (AID 1778); details: KOR beta-arrestin recruitment, antagonist mode, active compounds read high; at 10 µM unless noted
Sequence (P41145 whole entry, looked up): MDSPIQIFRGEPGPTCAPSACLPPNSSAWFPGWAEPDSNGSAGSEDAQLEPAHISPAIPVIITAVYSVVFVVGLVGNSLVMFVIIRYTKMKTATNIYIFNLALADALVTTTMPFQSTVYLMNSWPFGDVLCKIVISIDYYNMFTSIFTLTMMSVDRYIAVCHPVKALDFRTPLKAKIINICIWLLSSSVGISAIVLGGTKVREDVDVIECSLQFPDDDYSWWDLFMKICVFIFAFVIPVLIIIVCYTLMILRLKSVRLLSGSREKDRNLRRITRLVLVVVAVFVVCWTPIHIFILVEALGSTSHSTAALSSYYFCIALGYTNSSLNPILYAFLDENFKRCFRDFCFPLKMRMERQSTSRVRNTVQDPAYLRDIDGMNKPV

Row | Compound | inhibition
1 | O=C1/C(=C/c2ccc(O)c(O)c2)SC(=S)N1Nc1ccccc1 | 35.5%
2 | Cc1ccc2nc(N3C(=O)CNC3=S)sc2c1 | 45.5%
3 | COc1cc(OC)cc(C(=O)NCC(=O)OCc2cc(=O)oc3cc(OC)ccc23)c1 | 9.7%
4 | Cc1cc(C)cc(NC(=O)CSc2nnc(-c3cc(C)[nH]n3)n2N)c1 | -17.6%
5 | Cc1ccc(-c2onc(C)c2C)cc1S(=O)(=O)N1CC(C)Oc2ccccc21 (stereo not given) | -11.7%
6 | C/C(=N\NC(=O)C1COc2ccccc2O1)c1cccs1 (stereo not given) | -9.2%
7 | CN(c1ccccc1)S(=O)(=O)c1ccc(NC(=O)c2nc(S(C)(=O)=O)ncc2Cl)cc1 | 35.2%
8 | CCCSc1cc(NCCOC(C)=O)c([N+](=O)[O-])c2nonc12 | -12.8%
9 | COC(=O)c1[nH]c2ccc(C)cc2c1NC(=O)CN1CCN(c2ccc(F)cc2)CC1 | -0.7%
10 | O=C(O)CSc1cccc2cccnc12 | -59.2% and -13%
11 | CC1(C)CNC(=O)CC(C)(C)N1O | 8.7%
12 | O=C(Nc1nc(-c2ccccn2)cs1)c1cc(Cl)ccc1[N+](=O)[O-] | 86.8% (active)
13 | CCN(CC)CCCN=Cc1c(-c2ccccc2)[nH]n(-c2nc3ccccc3s2)c1=O | 2.1%
14 | COCCN=c1scc(-c2ccccc2)n1/N=C/c1c[nH]c2ccccc12 | 38.5%
15 | N=C1/C(=C\c2ccc(-c3cccc(Cl)c3)o2)C(=O)N=C2SC=C(c3ccccc3)N12 | 29.8%
16 | CC1=NN(c2ccccc2)C(=O)/C1=C/N(C)C | 3.4%
17 | N#Cc1c(C(F)(F)F)cc(-c2ccc(Cl)c(Cl)c2)nc1SCCN1CCOCC1 | -29.4%
18 | COc1cc(/C=N/n2nnnc2N)ccc1OC(C)C | 26.9%
19 | COc1ccc(C(=O)CSc2ncn[nH]2)cc1OC | 16.2%
20 | CC(CN1CCN(C)CC1)OC(=O)c1ccccc1 (stereo not given) | -12.4%
21 | O=C(NCc1ccc(Cl)cc1)c1cc(=O)[nH]c2ccccc12 | -54.2%
22 | Cc1c(N2C(=O)/C(=C/c3ccccc3)SC2=S)c(=O)n(-c2ccccc2)n1C | -9.4%
23 | CC1(C)Cc2c(sc3ncn4nnnc4c23)CO1 | -7.5%
24 | CC1=C(C#N)C(NC(=O)c2ccco2)(C(F)(F)F)C(=O)N1 (stereo not given) | 9.4%
25 | O=C(C(Sc1ccccc1)c1ccc(Br)cc1)N1CCOCC1 (stereo not given) | 20.5%
